Screening results deposited in PubChem BioAssay by National Center for Advancing Translational Sciences (NCATS).
PI4K2A block: PI4K2A (human) kinase inhibition; purified PI4K2A, ADP-Glo luminescence, 1 h; active compounds read low; activity change, negative = inhibition, % at 76.9 µM; hit rate 0.13% among 420,000; in the data active means activity change below about -50%; inconclusive means mostly about -30% to -49%
Target sequence (Q9BTU6 whole entry, looked up): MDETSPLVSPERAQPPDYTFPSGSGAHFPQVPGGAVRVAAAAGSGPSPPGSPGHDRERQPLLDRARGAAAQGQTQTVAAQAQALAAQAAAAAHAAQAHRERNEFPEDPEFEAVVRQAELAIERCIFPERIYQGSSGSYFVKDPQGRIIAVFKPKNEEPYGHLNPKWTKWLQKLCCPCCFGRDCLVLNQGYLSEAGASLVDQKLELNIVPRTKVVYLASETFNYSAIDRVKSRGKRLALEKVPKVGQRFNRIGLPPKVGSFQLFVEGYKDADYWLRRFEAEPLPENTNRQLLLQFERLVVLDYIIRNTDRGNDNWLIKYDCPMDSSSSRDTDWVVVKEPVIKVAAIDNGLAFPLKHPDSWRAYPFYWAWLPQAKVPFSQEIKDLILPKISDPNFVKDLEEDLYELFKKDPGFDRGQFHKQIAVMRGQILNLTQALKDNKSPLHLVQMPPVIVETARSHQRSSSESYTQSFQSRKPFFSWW
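ADP-Glo luminescence measured ADP generated by PI4K2A enzyme (4 ug/mL before mixing) with 1.2 mM PI substrate (pre-mix) and 300 microM ATP (pre-mix). Tris pH7.5 buffer with MgCl2, Triton X-100; 1 h reaction at ambient temperature.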
KB-V1 MDR tox: KB-V1 MDR subline cytotoxicity. Potency, µM (doses to about 46.1 µM), usual class: cytotoxic. KB-V1 MDR cells viability, CellTiter-Glo, 72 h. hit rate 3.4% among 400,000; further: nearly all actives have a fitted effect of over 60% in size
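Luminescent ATP read-out (CellTiter-Glo, 10 min) measures survival of drug-selected KB-V1 MDR cells after 72 h, 37 degrees C compound exposure. Medium: phenol-red-free DMEM, 10% FBS. Values from fitted concentration-response curves.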
KB-3-1 tox: KB-3-1 parental cell cytotoxicity; KB-3-1 viability, CellTiter-Glo ATP luminescence, 72 h; Potency, µM (highest dose often 46.1 µM), hits mostly cytotoxic; hit rate 1.4% among 400,000; further: nearly all actives have a fitted effect of over 60% in size
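Using CellTiter-Glo luminescence, growth of non-resistant KB-3-1 adenocarcinoma cells is assessed 72 h after pin-tool compound addition at 37 °C. Normalized responses across the concentration series yield fitted curves.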
A549 tox: A549 cytotoxicity, counter-screen for Nrf2 inhibitors; AID 504648; hit rate 0.16% among 390,000; A549 ARE-Fluc cells, CellTiter-Fluor viability, 18-24 h; Potency, µM (highest dose often 46 µM), most hits filed as inhibitors
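A549 ARE_Fluc cells in 5% FBS OPTI-MEM were exposed to compounds in concentration-response for 18-24 h at 37 deg C. Viability was read by CellTiter-Fluor fluorescence (Ex 405/Em 525) after 30 min, before the luciferase read.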
Giardia kill: kills Giardia lamblia | AID 540267 | Giardia lamblia trophozoite viability | hit rate 0.15% among 340,000 | activity change, % at 7.66 µM, hits read low; in the data active means activity change below about -80%; inconclusive means between about -30% and that limit;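 further: parasites exposed to compound for two days anaerobically before the ATP read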
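Trophozoites 100 cells/well + cpd; 48 hrs, 37 deg C, anaerobic. ATPLite 1-Step added, 15-30 min RT, luminescence read (ATP-based viability).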
Nrf2 block: inhibitors of Nrf2 signaling; A549 ARE-Fluc reporter, luciferase luminescence, 18-24 h; Potency, µM (top dose mostly 46 µM), actives largely listed as inhibitors; hit rate 2.1% among 360,000; AID 504444; further: nearly all actives have a fitted effect of over 60% in size
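Concentration-response testing used A549 ARE_Fluc cells at 5000 cells/well. Following an 18-24 h compound incubation, viability was read by fluorescence (Ex 405/Em 525) and luciferase output by luminescence.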
Of the large screens only hits and unclear results are named; the others gave an inactive call. The list is not random: actives were taken first. Their share in the collection is about 5.7%. Unless noted, the call rests on the fitted dose curve; in most records, active means well fitted curve in the direction sought with a large enough effect; inconclusive means small, poorly fitted or top-dose-only effect, or another doubt; inactive means no such curve, though single readings can be large; an effect the other way counts as inactive or inconclusive.

NC(N)=NC(=O)Cc1c(Cl)cccc1Cl	Nrf2 block 8.2µM
COC(=O)c1ccccc1NC(=O)N1c2ccccc2CC1C (stereo not given)	KB-V1 MDR tox 23.1µM, Nrf2 block inconclusive
O=C(Nc1nc([C@@H]2O[C@H](CO)[C@@H](O)[C@H](O)[C@H]2O)cs1)NC(c1ccccc1)c1ccccc1	KB-3-1 tox 18µM (no result: A549 tox, Giardia kill, Nrf2 block)
CC[C@@H](C)[C@H]1O[C@]2(CC[C@H]1C)C[C@@H]1C[C@@H](CC=C(C)[C@@H](O[C@H]3C[C@H](OC)[C@@H](O[C@H]4C[C@H](OC)[C@@H](O)[C@H](C)O4)[C@H](C)O3)[C@@H](C)C=CC=C3CO[C@@H]4[C@H](O)C(C)=C[C@@H](C(=O)O1)[C@]34O)O2	none (no result: KB-V1 MDR tox, KB-3-1 tox, A549 tox, Giardia kill, Nrf2 block)
COc1ccc(C)cc1Nc1n[n+](-c2ccccc2)c(-c2ccc(N(C)C)cc2)s1	KB-3-1 tox inconclusive, Nrf2 block inconclusive
COC(=O)C1CN(Cc2ccc(F)cc2)CCS(=O)(=O)N1Cc1ccc(OC)cc1 (stereo not given)	none (no result: KB-V1 MDR tox, KB-3-1 tox, A549 tox, Giardia kill, Nrf2 block)
Cc1c(C(=O)N2CCCC2)oc2c1-c1nn(CC(=O)NCc3cccc(F)c3)cc1CC2	Nrf2 block inconclusive (no result: KB-V1 MDR tox, KB-3-1 tox, Giardia kill)
CCS(=O)(=O)N1Cc2ccccc2CC1C(=O)NC(C)C12CC3CC(CC(C3)C1)C2 (stereo not given)	none
COc1ccc(N(C(=O)CCl)C(C(=O)NCCc2ccccc2)c2cccs2)cc1Cl (stereo not given)	KB-V1 MDR tox 13µM, KB-3-1 tox 8.2µM, A549 tox inconclusive
CCOC(=O)C(=C1Nc2ccccc2N1)n1c(-c2cccnc2)nc2ccccc21	KB-V1 MDR tox 20.6µM, KB-3-1 tox inconclusive (no result: A549 tox, Giardia kill, Nrf2 block)
CC1(C(=O)Nc2cccc(Oc3ccccc3)c2)Cc2c(-c3ccc4c(c3)OCO4)ccnc2O1 (stereo not given)	KB-V1 MDR tox 5.8µM, KB-3-1 tox 4.6µM (no result: A549 tox, Giardia kill, Nrf2 block)
O=C(OC12CCCN(C1)/C(=C/c1cccc(Cl)c1)C2)C1CCCCC1 (stereo not given)	none (no result: KB-V1 MDR tox, KB-3-1 tox, A549 tox, Giardia kill, Nrf2 block)
NC(N)=Nc1ccc(/C=C2\C=Cc3ccccc32)cc1	none (no result: PI4K2A block, A549 tox, Giardia kill, Nrf2 block)
COc1cc2c(NC3CCN(C)CC3)nc(N3CCCN(C)CC3)nc2cc1OCCCCN	KB-3-1 tox inconclusive (no result: PI4K2A block, A549 tox, Giardia kill, Nrf2 block)
COc1ccc(NC(=O)c2sc3ncnc(N4CCN(c5ccccn5)CC4)c3c2C)cc1Cl	KB-3-1 tox inconclusive, A549 tox inconclusive, Nrf2 block 14.6µM
O=C(Nc1cc(Cl)cc(Cl)c1)c1ccc(Cn2c(=O)[nH]c3ccsc3c2=O)cc1	KB-3-1 tox 16.4µM, Nrf2 block inconclusive
CN(C(=O)CNC(=O)c1ccccc1OCC(=O)Nc1ccc(Br)cc1)c1ccccc1	none (no result: KB-V1 MDR tox, KB-3-1 tox, A549 tox, Giardia kill, Nrf2 block)
CC(C)(C)c1ccc(-c2cn(C[C@H](Cc3ccccc3)n3c(=O)c4ccccc4n3Cc3ccno3)nn2)cc1	none (no result: KB-V1 MDR tox, KB-3-1 tox, A549 tox, Giardia kill, Nrf2 block)
CCCOc1ccc(/C=N/NC(=S)Nc2ccccc2[N+](=O)[O-])c(O)c1	Nrf2 block inconclusive
COC(=O)c1nn(Cc2ccccc2)c(=O)c2ccccc12	KB-V1 MDR tox 16µM
COc1cccc(CNc2ccc([N+](=O)[O-])cc2C)c1	KB-V1 MDR tox 14.6µM
CC(C)N(C(=O)[C@H]1C[C@H](CC(=O)NCC23CC4CC(CC(C4)C2)C3)C(=O)N2CCc3c([nH]c4cc(CCC(=O)N(C)C)ccc34)[C@]12C)C(C)C	A549 tox inconclusive, Nrf2 block 21µM
Cc1nc(-c2ccccn2)sc1C(=O)Nc1ccc(F)cc1	KB-V1 MDR tox 18µM, KB-3-1 tox inconclusive
O=S1(=O)CC2c3ccccc3CCN2CN1CCc1ccccc1 (stereo not given)	none (no result: KB-V1 MDR tox, KB-3-1 tox, A549 tox, Giardia kill, Nrf2 block)
Cc1cccc(N2CCN(c3ccc4cc(S(=O)(=O)N5CCC(C)CC5)ccc4n3)CC2)c1C	none (no result: Giardia kill)
Cc1ccc(NC2=C/C(=N/S(=O)(=O)c3cccs3)c3ccccc3C2=O)cc1C	none
COc1ccccc1-c1nc(SCC(=O)Nc2ccc(C)c(C)c2)n[nH]1	Nrf2 block inconclusive (no result: Giardia kill)
COc1ccc(C(=O)NCCN2C(=O)S/C(=C\c3cccnc3)C2=O)c(OC)c1OC	KB-V1 MDR tox 15µM
CCCCC(CC)CNC(=O)CN1C(=O)CSc2ccc(S(=O)(=O)N3CCOCC3)cc21 (stereo not given)	none (no result: KB-V1 MDR tox, KB-3-1 tox, Giardia kill, Nrf2 block)
C=CCn1c(SCC(=O)c2cccs2)nnc1-c1cccc(OC)c1	none
CCCCCc1ccc(OCCCC[n+]2cccc(C)c2)c(CCCCC)c1	KB-3-1 tox 9.2µM, A549 tox inconclusive, Nrf2 block inconclusive
CSc1ccc(CCNC(=O)c2c(C)nn(-c3ccc(F)cc3)c2-n2cccc2)cc1	KB-V1 MDR tox 5.8µM, KB-3-1 tox 3.3µM (no result: Giardia kill)
O=S(=O)(c1cc2ccccc2s1)n1c(CN2CCOCC2)nc2ccccc21	none (no result: KB-V1 MDR tox, KB-3-1 tox, A549 tox, Giardia kill, Nrf2 block)
CCOC(=O)Cc1csc(NC(=O)c2csc(C)c2)n1	KB-V1 MDR tox 16.4µM, Nrf2 block inconclusive
